The campaign covered roughly 5,500 compounds. About 2,000 (36%) were called active. Another 18% or so got no clear call; they are omitted. Rule as the data show it: active = normalized growth mostly below about 0.91 (no sharp cut-off); inconclusive = no clear call, values can overlap the other calls; inactive = mostly above about 0.92. The list shows a part of the results.
Assay: chemical genetic growth profiling, strain panel (AID 1159580);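 also: tested at 20 µM; growth read once vehicle control cultures reached saturation at 30 °C; 1 = growth at the plate median or of vehicle wells; lower values mean less growth of the strain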
Conditions: S. cerevisiae deletion strains, growth OD

Measured: normalized growth

C[C@]12CC[C@@H]3c4ccc(O)cc4CC[C@H]3[C@@H]1CCC2=O
inactive: locus YAL040C, strain CLN3, stronger effect = lower value 0.996 | locus YCL061C, strain MRC1 (second series), stronger effect = lower value 1.01 | locus YDR150W, strain NUM1, stronger effect = lower value 1 | locus YDR363W, strain ESC2, stronger effect = lower value 1 | locus YER002W, strain NOP16, stronger effect = lower value 0.995 | locus YMR263W, strain SAP30, stronger effect = lower value 1 | locus YMR307W, strain GAS1, stronger effect = lower value 1 | locus YNL175C, strain NOP13, stronger effect = lower value 0.985 | locus YNL197C, strain WHI3, stronger effect = lower value 1 | locus YNL224C, strain SQS1, stronger effect = lower value 1 | locus YNL322C, strain KRE1, stronger effect = lower value 0.987 | locus YOR083W, strain WHI5 (second series), stronger effect = lower value 0.905 | locus YPL241C, strain CIN2, stronger effect = lower value 1
